A selection: hits, their analogues and other compounds. The true share with any hit is near 21%.
HCMV antiviral = inhibitors of human cytomegalovirus | HFF cells, HCMV-luciferase reporter, 72 h; hits give low values | activity change, negative = inhibition, % at 57.5 µM | 4.5% of 410,000 active; in the data active = activity change below about -60%; inconclusive = no clear call, values can overlap the other calls; inactive = above about -39%; note: % is set by controls: 0 for no effect and ±100 for the full control effect
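Screen run at 2 compound doses on HFFs infected with reporter HCMV, MOI 1 PFU/cell. Luciferase activity from cell lysates at 72 h post infection gave inhibition relative to buffer-only and Salinomycin wells.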
Shiga inhibitor = blocks Shiga toxin action in Vero cells; Vero cells, Shiga toxin protein synthesis inhibition reporter; inhibition, % at 38.7 µM; 9.2% of 290,000 active; AID 2315; in the data active = inhibition mostly above about 28%, no sharp cut-off; inactive = mostly below about 43%; note: 0% is about no effect
CHX counter = counter-screen hit for Shiga toxin inhibitors, cycloheximide | cell reporter, cycloheximide protein synthesis inhibition counterscreen | 12% of 300,000 active | max response, %; in the data active = max response mostly above about 13%, no sharp cut-off; inactive = mostly below about 14%; note: read at 38.3 µM for the half of the compounds with a filed dose; 0% is about no effect
Pf growth 48h = P. falciparum growth inhibition at 48 hours (one generation) | 5.9% of 310,000 active | P. falciparum luciferase growth in erythrocytes, 48 h | Potency, µM (doses to about 28.7 µM), inactives show at the top dose activity change, negative = inhibition, hits mostly inhibitors; note: potency is the fitted concentration of half-maximal effect; % is set by controls: 0 for no effect and ±100 for the full control effect
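Here the parasites carry a stable luciferase gene and grow inside erythrocytes in Albumax-based RPMI medium with compound for one erythrocytic cycle. Activity is scored as loss of luminescent signal.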
Pf growth 96h = P. falciparum growth inhibition at 96 hours. 6.9% of 320,000 active. P. falciparum luciferase reporter growth, 96 h. Potency, µM (doses to about 28.7 µM), inactives show at the top dose activity change, negative = inhibition, actives largely listed as inhibitors. AID 504834; note: potency is the fitted concentration of half-maximal effect; % is set by controls: 0 for no effect and ±100 for the full control effect
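96 h incubation, 37 C, 5% CO2, of luciferase-reporter P. falciparum-infected RBCs (2% hematocrit, 0.05% parasitemia final) with test compounds; endpoint luminescence.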
HCV inhibitor = blocks hepatitis C virus; 3.4% of 340,000 active; AID 651820; Huh7.5.1 HCVcc-Cre infection, luciferase reporter, 44 h; Potency, µM (top dose mostly 41.8 µM), for inactives: top-dose activity change, negative = inhibition, most hits filed as inhibitors; note: potency is the fitted concentration of half-maximal effect; % is set by controls: 0 for no effect and ±100 for the full control effect
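Seed cells (1,000/well) for 4 h; treat with compound and infect with HCVcc-Cre, moi about 0.5. Incubate 44 h, then detect luciferase activity.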
The depositor's hits bear a star; i = inactive; ? = inconclusive; · = no result shown; + = active, no number; [ ] = remark or other dose. Unless noted, calls come from the whole dose curve; as a rule, active = well fitted inhibition curve with a large enough effect; inconclusive = small, poorly fitted or top-dose-only effect, or another doubt; inactive = no such curve, though single readings can be large or run the other way.

SMILES	HCMV antiviral	Shiga inhibitor	CHX counter	Pf growth 48h	Pf growth 96h	HCV inhibitor
COc1ccc(C(CNC(=O)c2cc(S(=O)(=O)N3CCCC3)ccc2Cl)N2CCCC2)cc1 (configuration not stated)	-29.4	·	·	?	9.28µM*	?
COc1ccc(-c2cc(=O)c(C(=O)c3ccc(C)cc3)n[nH]2)cc1	-6.6	22.1	4.5	i	6.2%	19.6%
CC1CCCC(NC(=O)c2ccc3c(c2)NC(=O)CS3)C1C (configuration not stated)	0.0	-4.1	7.2	-2.9%	9.1%	0.5%
O=C(NC1=C(Nc2ccc(F)cc2)C(=O)c2ccccc2C1=O)c1ccc(Cl)cc1	-23.6	+	16.2*	0.522µM*	0.37µM*	2.0%
Cc1ccc(-c2c[n+](CC(=O)Nc3cc(=O)n(C)c(=O)n3C)c3n2CCC3)cc1	-68.2*	-30.4	0.5	4.15µM*	1.17µM*	9.0%
COc1ccc(OC)c(N=Cc2c(O)c3ccccc3oc2=O)c1	55.8	-11.4	2.0	3.2%	83.9%	-2.6%
N#Cc1ccccc1/C=C/C(=O)N1CCOCC1	53.1	-3.6	0.7	30.6%	182.3%	0.3%
COc1ccccc1-c1nnc(NC(=O)OCC(C)C)s1	13.9	-9.1	-1.8	69.0%	204.6%	10.1%
O=C(Nc1ccc2oc(=O)ccc2c1)c1ccc(-c2cccc([N+](=O)[O-])c2)o1	-39.0	62.5	11.2	4.15µM*	?	8.91µM*
COC(=O)c1ccc2c(C)c(C(C)(C)O)[nH]c2c1	-16.5	36.7	14.5*	19.1%	78.5%	-26.4%
COc1ccccc1-c1csc(NC(=O)c2cc(-c3cccs3)nc3ccccc23)n1	?	-14.8	-1.3	?	7.38µM*	10.5%
O=C(OCc1csc(-c2ccccc2)n1)c1cccs1	45.5	49.0*	33.7*	·	·	-1.7%
Cc1ccc(OCCOc2ccc(Br)cc2)c([N+](=O)[O-])n1	84.2	154.3*	71.8*	172.3%	188.5%	?
Cc1ccc(-n2ncc3c(N4CCN(c5ccccc5)CC4)ncnc32)c(C)c1	-81.8*	44.4	24.4*	11.7µM*	?	4.47µM*
O=C(COc1cccnc1[N+](=O)[O-])NCCc1ccc(Cl)cc1Cl	-64.4*	-24.4	1.3	?	-7.7%	7.8%
CCC(=O)N1CCc2cc(CNS(=O)(=O)c3cc(Cl)ccc3OC)ccc21	-23.3	·	·	·	·	·
COc1cc(/C=N/Nc2nc(N3CCCC3)nc(N3CCCC3)n2)ccc1O	6.6	22.7	0.9	?	·	?
Cc1nc(NC(=O)c2ccccc2)sc1-c1cc(C(=O)NCCO)nn1Cc1ccccc1	21.8	·	·	·	·	·
Cc1cc(Br)cc(C)c1OCC(=O)NNC(=O)c1cccs1	-38.9	-13.5	-3.3	-9.5%	11.7µM*	-6.3%
O=C(Nc1ccc2nn(-c3ccccc3)nc2c1)c1ccc(-c2cccc(Cl)c2)o1	-74.6*	·	·	·	·	·
COc1cc(NC(=O)CCc2nc3cccnc3n2Cc2cccs2)cc(OC)c1OC	50.1	·	·	·	·	·
O=[N+]([O-])c1ccc(NC2CCN(Cc3ccccc3)CC2)c2ccncc12	-31.5	17.2	-6.5	1.65µM*	?	?
Cc1csc(NC(=O)C2CCN(S(=O)(=O)c3ccccc3F)CC2)n1	-60.3*	25.7	3.3	4.2%	?	?
Cc1c(C(C)(C)O)[nH]c2ccc(C(F)(F)F)cc12	?	16.8	8.6*	-4.9%	-32.2%	-21.6%
CC(NC(=O)CNC(=O)c1sc2ccccc2c1Cl)c1ccc(S(N)(=O)=O)cc1 (configuration not stated)	-28.2	·	·	-0.2%	47.2%	-13.8%[8.37 µM]
Cc1cc(Cl)ccc1OCC(=O)NNC(=O)C1CCCO1 (configuration not stated)	-13.9	18.3	14.2	17.1%	16.0%	3.6%
Cc1nc(NC(=O)CC(C)C)sc1-c1csc(Nc2ccc(Cl)cc2)n1	-21.6	-15.4	1.8	10.4µM*	4.65µM*	7.08µM*

Assay outcomes from PubChem BioAssay.
